Experimental data taken from PubChem BioAssay AID1259422 (The Scripps Research Institute Molecular Screening Center, 2018).
Screen size: about 640,000 compounds; about 9,300 (1.5%) were called active. Only a selection was taken, and actives are over-represented in it overall. Values without a mark were called inactive. Rule as the data show it: active = inhibition above about 32%; inactive = the rest.

assay: TEAD-YAP interaction inhibition, primary screen, TEAD-YAP interaction inhibitor project, luminescence, HEK-TIYL cells (AID 1259422); conditions: TEAD-Gal4/YAP UAS-luciferase luminescence, at 9.12 µM, stronger effect = higher value;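 also: 0% = median of test compound wells and 100% = reference inhibitor wells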

For CCOC(=O)N1CCN(C(=O)c2ccc3c(=O)n(Cc4ccccc4Cl)c(=S)[nH]c3c2)CC1, which inhibition is on record?
The inhibition was -2.49%.

Which inhibition does the source give for COc1ccc(-c2nc(C)cc(NCc3ccccc3)n2)cc1 here?
The inhibition was -42.8%.

For Cc1ccc(NC(=O)CSC2=C(C#N)C(c3ccc(F)cc3)CC(=O)N2)cc1 (centres undefined), which inhibition is on record?
Its inhibition is 11.8%.

For Cc1nc(NCCCN2CCOCC2)cc(-c2ccccn2)n1, which inhibition is on record?
Its inhibition is 5.82%.

For COc1cc(OC)cc(-n2nc(C(=O)N3CCN(c4cccc(Cl)c4)CC3)c3ccccc3c2=O)c1, which inhibition is on record?
Its inhibition is 9.86%.

With CCc1ccccc1NC(=O)Cc1ccc([N+](=O)[O-])cc1 as the molecule, how does the inhibition read?
Its inhibition is 2.99%.

With O=C(Cc1ccsc1)N1CCC2(CC1)CC2C(=O)N1CCN(Cc2ccccc2)CC1 (centres undefined) as the molecule, how does the inhibition read?
The inhibition was 7.69%.

Which inhibition does the source give for OC1(c2cccnc2)CCN(Cc2nc(N3CCOCC3)c3cc(Cl)ccc3n2)CC1 here?
The inhibition was -1.26%.

With O=C(CC(O)(C(F)(F)F)C(F)(F)F)Nc1ccc(Cl)c(Cl)c1 as the molecule, how does the inhibition read?
Its inhibition is 58.9% (active).

For Cc1c(C(=O)N2CCN(Cc3ccc4c(c3)OCO4)CC2)sc2ncn(CC(=O)Nc3cccc(C(F)(F)F)c3)c(=O)c12, which inhibition is on record?
Its inhibition is -1.1%.

With COC(=O)c1ccc(NC(=O)c2ccc(C)o2)cc1 as the molecule, how does the inhibition read?
The inhibition was -47%.

For CN(Cc1ccccc1)CC(O)COc1ccc(CNCCN2CCCCC2)cc1 (centres undefined), which inhibition is on record?
Its inhibition is 3.88%.

For Cc1ccccc1OCC(=O)Nc1ncc(Cc2cccc(Cl)c2)s1, which inhibition is on record?
Its inhibition is 50.4% (active).

For Fc1ccc(-c2cnc3ccc(NC4CCOCC4)nn23)cc1Cl, which inhibition is on record?
Its inhibition is 43.8% (active).

With CCOC(=O)c1c(NC(=O)C(C)Sc2nnc(CNC(=O)c3ccc(Cl)cc3Cl)n2C)sc2c1CCCC2 (centres undefined) as the molecule, how does the inhibition read?
The inhibition was 5.37%.

With O=C(Nc1ccc2[nH]ncc2c1)c1cccnc1OC1CCCN(Cc2ccccc2)C1 (centres undefined) as the molecule, how does the inhibition read?
The inhibition was -3.88%.

Which inhibition does the source give for CCCOc1ccc2cc(-c3csc(N)n3)c(=O)oc2c1 here?
Its inhibition is 59.4% (active).

Which inhibition does the source give for CCOC(=O)C1=C(C)N(c2ccc(C)c(C)c2)C(=O)/C1=C\c1cccs1 here?
Its inhibition is 3.05%.

For Cc1cccc(N(CC(O)c2ccccc2)S(=O)(=O)c2ccc3c(c2)OCCO3)c1 (centres undefined), which inhibition is on record?
The inhibition was 2.94%.

With Cc1noc(C)c1NC(=O)N1CCC2(CC1)OCc1ccccc1O2 as the molecule, how does the inhibition read?
The inhibition was -5.79%.

For COc1ccc(CCn2c(SCC(=O)N3CCN(c4ccccc4OC)CC3)nc3ccccc3c2=O)cc1OC, which inhibition is on record?
Its inhibition is 36.9% (active).

With COc1ccc(/C=C/C(=O)NCCOc2ccc(Cl)cc2)cc1OC as the molecule, how does the inhibition read?
Its inhibition is -6.87%.

With Cc1cnc(Nc2ccc3ncccc3c2)nc1Nc1ccccc1 as the molecule, how does the inhibition read?
The inhibition was 29.6%.

With COCCNc1cc(-c2cncc(-c3ccc(F)cc3)c2)nc(C)n1 as the molecule, how does the inhibition read?
The inhibition was -1.76%.

Which inhibition does the source give for O=C1C(=O)N(CCCn2ccnc2)C(c2ccc(Cl)cc2)/C1=C(/O)c1ccccc1 (centres undefined) here?
Its inhibition is 7.39%.

Which inhibition does the source give for Cc1csc(NC(=O)CSc2nnc(-c3cccnc3)o2)n1 here?
Its inhibition is -34.8%.

For Clc1nc(NCCN2CCOCC2)c2ncn(-c3ccccc3)c2n1, which inhibition is on record?
The inhibition was -5.11%.

With CCCCNC(=O)C(=O)NCCC1CCCCN1S(=O)(=O)c1ccc(C)cc1 (centres undefined) as the molecule, how does the inhibition read?
Its inhibition is 50.6% (active).

Which inhibition does the source give for O=C(Nc1ccccc1F)c1cnc(N2CCN(c3ncccn3)CC2)c2ccccc12 here?
Its inhibition is 25.2%.

Which inhibition does the source give for CC(=O)c1ccc(NC(=O)c2sc3nc4n(c(=O)c3c2C)CCCCC4)cc1 here?
The inhibition was -3.85%.

Which inhibition does the source give for COc1ccc(C(=O)O)cc1NC(=S)NC(=O)c1ccccc1 here?
Its inhibition is -6.39%.

For Nc1c(C(=O)c2ccccc2)sc2nc3c(cc12)CCCCC3, which inhibition is on record?
Its inhibition is 72.9% (active).

For Cc1ccc(NC(=O)/N=C/c2sc(=O)[nH]c2O)cc1, which inhibition is on record?
The inhibition was -3.99%.

Which inhibition does the source give for Cc1cc(C)n(CCc2nc(-c3ccc(Cl)cc3)cs2)n1 here?
Its inhibition is -9.3%.

With COc1ccc(-c2cc(C(=O)N3CCCCC3)no2)cc1 as the molecule, how does the inhibition read?
Its inhibition is 6.05%.

For COc1ccc(CCNc2ncnc3nc(Nc4ccc(N5CCOCC5)cc4)[nH]c23)cc1, which inhibition is on record?
Its inhibition is 20.2%.

Which inhibition does the source give for CNC(=O)c1ccc(Cl)c([N+](=O)[O-])c1 here?
Its inhibition is 8.77%.

With CC(=O)c1ccc(NC(=O)/C=C/c2cccc([N+](=O)[O-])c2)cc1 as the molecule, how does the inhibition read?
Its inhibition is -22.5%.

With CCOc1ccc(C2C(C(=O)NC)=C(C)Nc3nc4ccccc4n32)cc1OC (centres undefined) as the molecule, how does the inhibition read?
The inhibition was -6.37%.

Which inhibition does the source give for CN1CCN(c2ncnc3c2cnn3-c2ccc(Cl)c(Cl)c2)CC1 here?
Its inhibition is 32.8% (active).

For CC(=O)Oc1cc(C(=O)Nc2cccc(C#N)c2)cc(C(=O)Nc2cccc(C#N)c2)c1, which inhibition is on record?
Its inhibition is -1.56%.

For CCN(CC)CCOc1ccc(Nc2cc(Nc3ccccc3C(=O)NC)c(C(F)(F)F)cn2)c(OC)c1, which inhibition is on record?
Its inhibition is 83.4% (active).

For Cc1occc1C(=O)Nc1cccc(O)c1, which inhibition is on record?
Its inhibition is 37.5% (active).

Which inhibition does the source give for c1ccc(Nc2nc(Nc3ncccn3)nc3c2ncn3-c2ccccc2)cc1 here?
Its inhibition is -25.3%.

For Cc1ccc(Nc2nc(N/N=C/c3ccccc3O)nc(N3CCOCC3)n2)cc1Cl, which inhibition is on record?
Its inhibition is -11%.

For Cn1c2c(c(=O)n(C)c1=O)C(c1ccc(F)cc1)C1=C(COC1=O)N2 (centres undefined), which inhibition is on record?
Its inhibition is 13.2%.

For O=C(NCc1nc(-c2ccccc2)no1)c1ccccc1I, which inhibition is on record?
Its inhibition is 7.97%.

For NC(=O)COC(=O)c1cccc(S(=O)(=O)NCc2ccccc2)c1, which inhibition is on record?
The inhibition was -3.84%.

Which inhibition does the source give for CCOc1ccccc1C1C(C#N)=C(N)Oc2ccc3ccccc3c21 (centres undefined) here?
The inhibition was -6.22%.

Which inhibition does the source give for CCc1ccccc1-n1c(SCC(=O)Nc2nc(C)cs2)nnc1-c1cccnc1 here?
Its inhibition is 56.8% (active).

For C=CCNc1ccc([N+](=O)[O-])cc1C#N, which inhibition is on record?
Its inhibition is 3.17%.

For CCOC(=O)CC1NCC2c3ccccc3CCN2C1=O (centres undefined), which inhibition is on record?
The inhibition was 2.64%.

For COc1ccc2[nH]c(=O)c(CN(CCCO)Cc3nnnn3CC3CCCO3)cc2c1 (centres undefined), which inhibition is on record?
Its inhibition is 5.17%.

For COc1ccc(C2/C(=C(\O)c3ccc(C)cc3)C(=O)C(=O)N2c2c(C)n(C)n(-c3ccccc3)c2=O)cc1 (centres undefined), which inhibition is on record?
Its inhibition is -7.88%.

Which inhibition does the source give for CCn1c(=O)c2ccccc2n2c(SCC(=O)N(C)C3CCCCC3)nnc12 here?
The inhibition was -7.16%.

Which inhibition does the source give for Cc1ccc(CNS(=O)(=O)c2ccc(F)c(C(=O)Nc3cccc(Cl)c3)c2)cc1 here?
The inhibition was -4.88%.

With N=C1c2ccccc2CN1NC(=O)c1ccccc1-n1cccc1 as the molecule, how does the inhibition read?
The inhibition was 11.5%.

For Cc1ccc(C(=O)C[n+]2cc(-c3ccccc3)n3c2CCCCC3)cc1, which inhibition is on record?
The inhibition was 38.8% (active).

With CC(=O)Oc1c(C)cc(C)c2ccc(=O)[nH]c12 as the molecule, how does the inhibition read?
The inhibition was -7.29%.

For CCN(CC)c1ccc2cc(-c3nc4ccccc4[nH]3)c(=N)oc2c1, which inhibition is on record?
Its inhibition is 76.8% (active).

Which inhibition does the source give for CCCCSc1nc2sc3c(c2c(=O)n1-c1ccc(OC)cc1)CCCC3 here?
Its inhibition is -1.35%.

For COc1ccc(CCNc2nc(Nc3ccc(-n4ccnc4)cc3)nc3c2ncn3-c2ccsc2)cc1, which inhibition is on record?
Its inhibition is 65.1% (active).

With O=C(Nc1ccc2c3c(cccc13)CC2)c1cc([N+](=O)[O-])ccc1Br as the molecule, how does the inhibition read?
Its inhibition is 59.8% (active).

With CCOC(=O)c1ccc(Nc2c(-c3ccccc3)c(=O)c2=O)cc1 as the molecule, how does the inhibition read?
Its inhibition is -7.89%.

Which inhibition does the source give for COc1ccccc1-n1nnnc1SCC(=O)c1ccc(Br)s1 here?
The inhibition was 2.7%.

With Cc1nnc(NS(=O)(=O)c2ccc([N+](=O)[O-])cc2)s1 as the molecule, how does the inhibition read?
The inhibition was -10.9%.

Which inhibition does the source give for COc1ccc(S(=O)(=O)Oc2ccc(C=O)cc2)cc1 here?
Its inhibition is 12.9%.

With COc1ccc(CN2CCN(Cc3cccnc3)CC2)cc1OCc1ccccc1 as the molecule, how does the inhibition read?
Its inhibition is 8.2%.

For N#C/C(=C/c1ccccc1F)C(=O)NCCc1c[nH]c2ccccc12, which inhibition is on record?
The inhibition was 12.4%.

For COc1ccc(C2(C)SC(NC(C)=O)=NN2C(C)=O)cc1 (centres undefined), which inhibition is on record?
The inhibition was 17.7%.

With CC(=O)N1CCC(N(C(=O)CSCCNC(=O)c2ccccc2Cl)C2CC2)CC1 as the molecule, how does the inhibition read?
Its inhibition is 2.5%.

Which inhibition does the source give for Nc1nc(N)c2ncn(C3OC(CO)C(O)C3O)c2n1 (centres undefined) here?
Its inhibition is -3.32%.

Which inhibition does the source give for CCCNC(=O)Cn1c(=O)oc2cc(Cl)ccc21 here?
The inhibition was 1.41%.

Which inhibition does the source give for COCCN(C(=O)CN1C(=O)c2ccccc2C1=O)C1(C(=O)Nc2ccccc2)CCCC1 here?
The inhibition was 4.63%.

With Cc1noc(C)c1S(=O)(=O)N1CCCC(C(=O)Nc2cccc(Cl)c2C)C1 (centres undefined) as the molecule, how does the inhibition read?
Its inhibition is 3.39%.

Which inhibition does the source give for O=C(Nc1cc(Cl)cc(Cl)c1)c1cccs1 here?
The inhibition was -3.5%.

With O=C(Nc1cccc(O)c1)c1ccc(C(=O)c2ccccc2)o1 as the molecule, how does the inhibition read?
Its inhibition is 56.8% (active).

For COc1ccc(CCNc2nc3ccc(C)cc3n3cnnc23)cc1OC, which inhibition is on record?
Its inhibition is -9.92%.

Which inhibition does the source give for CCc1ccccc1Nc1cc(C)nc2ncnn12 here?
Its inhibition is -7.4%.

For CCOC(=O)Cn1c(=O)oc2cc(S(=O)(=O)N3CCN(CC)CC3)ccc21, which inhibition is on record?
Its inhibition is -3.33%.

With Cc1ccc2nc(NCCOCCO)c(/C=C3\SC(=S)N(C(C)C)C3=O)c(=O)n2c1 as the molecule, how does the inhibition read?
The inhibition was -4.15%.

For CCOC(=O)c1ccc2nc(C34CC5CC(CC(C5)C3)C4)ccc2c1, which inhibition is on record?
The inhibition was 46.2% (active).

With CN(C(=O)c1cccs1)C(Cc1ccccc1)C1CCN(C(=O)C2CCOC2)CC1 (centres undefined) as the molecule, how does the inhibition read?
Its inhibition is -13%.

For Cc1cc(N2CCN(c3ccccn3)CC2)nc2c(C)cccc12, which inhibition is on record?
The inhibition was 2.36%.

For CCOC(=O)N1CCN(C(=O)c2cc3cc4ccc(OC)cc4nc3o2)CC1, which inhibition is on record?
The inhibition was -1.56%.

Which inhibition does the source give for O=S(=O)(c1ccc(F)c(Cl)c1)N1CCC(Cn2cnc3ccccc32)CC1 here?
The inhibition was 7.12%.

Which inhibition does the source give for CCc1ccccc1NC(=O)c1cc2ccccc2oc1=O here?
Its inhibition is -2.07%.

Which inhibition does the source give for COC(=O)c1cc(C(=O)N2CC(C)CC(C)C2)cc([N+](=O)[O-])c1 (centres undefined) here?
Its inhibition is 1.59%.

With CN(C)CCNc1ccnc2c(-c3cccc(O)c3)cnn12 as the molecule, how does the inhibition read?
The inhibition was 2.13%.

For Cc1cccc(C(=O)Oc2ccc(/C=C3/SC(=Nc4ccccc4Cl)NC3=O)cc2)c1, which inhibition is on record?
The inhibition was 0.81%.

For NC(=O)c1cc(NC(=O)C(F)(F)F)cc(C(N)=O)c1, which inhibition is on record?
The inhibition was -9.16%.

With CCOC(=O)C1=C(C)NC2=C(C(=O)c3ccccc32)C1c1cccc(F)c1 (centres undefined) as the molecule, how does the inhibition read?
Its inhibition is -6.85%.

With COc1cc(Nc2nc(-c3ccc(C(=O)NC4CC4)cc3)nc3c2ncn3-c2ccsc2)cc(OC)c1OC as the molecule, how does the inhibition read?
Its inhibition is 22.8%.

For Cc1sc2ncn(CC(=O)NCCCC(=O)NCCC3=CCCCC3)c(=O)c2c1C, which inhibition is on record?
Its inhibition is 6.71%.
